Each compound was assayed on TDF (assay: H1.0 immunofluorescence intensity relative to DMSO (% of DMSO); higher = stronger H1.0 induction, active = 120 or more). Settings: concentration: 10 µM; 24 h.
Summary of the method: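 Compounds were applied at 10 µM for 24 h at 37 °C, in triplicate, to HCC1569 and TDF cells. The cells were then fixed and stained for H1.0, and nuclei were counterstained with DAPI. Nuclear H1.0 intensity or cell number is reported relative to the plate control as a percent, taking the median of replicates. Smoothing for positional effects was applied to HCC1569 values only.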
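Note: TDF is a line of transformed human dermal fibroblasts of mesenchymal origin.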

Structure (SMILES)	H1.0 immunofluorescence intensity
COc1ccc(-c2cc(=O)c3c(O)cc(OC4OC(COC5OC(C)C(O)C(O)C5O)C(O)C(O)C4O)cc3o2)cc1O (stereo unspecified) [Diosmin]	91.8 (inactive)
CC1C(=O)OC2C(O)C34C5CC(C(C)(C)C)C36C(OC(=O)C6O)OC4(C(=O)O5)C12O (stereo unspecified) [Ginkgolide B]	101 (inactive)
O=C(O)c1cc(=O)c2c(Cl)cc(Cl)cc2[nH]1 [5,7-Dichlorokynurenic acid]	95.2 (inactive)
CCCn1cnc2c1c(=O)n(CCCCC(C)=O)c(=O)n2C [Propentofylline]	90.3 (inactive)
CC(NC(=O)CCc1nc(=O)c2ccccc2[nH]1)c1ccccc1 (stereo unspecified)	93.7 (inactive)
COc1cc(C(O)CO)ccc1OS(=O)(=O)[O-].[K+] (stereo unspecified) [MHPG sulfate potassium]	89.9 (inactive)
CC1=C(C)C(=O)C(CCCCC#CCCCC#CCO)=C(C)C1=O	104 (inactive)
CS(=O)(=O)O.Cc1ccc(N(CC2=NCCN2)c2cccc(O)c2)cc1 [Phentolamine mesylate]	97.7 (inactive)
CC(O)CCCC(O)C=CC1C(O)CC(=O)C1CC=CCCCC(=O)O [19(R)-Hydroxy-prostaglandin E2]	95.7 (inactive)
CCn1cc(C(=O)O)c(=O)c2ccc(Cc3ccccc3)nc21 [Amfonelic acid]	92.2 (inactive)
Cl.OC(CCN1CCCCC1)(c1ccccc1)C1CCCCC1 (stereo unspecified) [Trihexyphenidyl hydrochloride]	94 (inactive)

Source: the supplement of paper PMC7156485
